Screening results: PubChem, The Scripps Research Institute Molecular Screening Center
DAX1 inh-1 – NR0B1 (DAX1) inhibition | P51843 | HEK293 Gal4-DAX1 luciferase reporter, luminescence | inhibition, % at 6.75 µM | 0.99% of 340,000 active | AID 504766;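 active = inhibition above the mean over all tested compounds plus 3 SD, cut at about 4.2% in these data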;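 note: 0% = DAX1-transfected cells with DMSO and 100% = empty-vector control cells with DMSO; inhibition shows as a rise in luminescence from relieved DAX1 repression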
Target sequence (P51843 207-470 limits assumed): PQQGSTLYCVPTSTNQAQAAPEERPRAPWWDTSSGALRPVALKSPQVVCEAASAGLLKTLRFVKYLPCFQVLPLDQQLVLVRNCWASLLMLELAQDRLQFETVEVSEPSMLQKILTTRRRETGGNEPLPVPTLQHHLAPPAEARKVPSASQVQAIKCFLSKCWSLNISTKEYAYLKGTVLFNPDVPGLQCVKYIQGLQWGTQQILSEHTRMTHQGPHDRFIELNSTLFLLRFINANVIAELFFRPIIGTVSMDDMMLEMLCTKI
ssDAF12 agonist – activators of S. stercoralis DAF-12 nuclear receptor. HEK293 ssDAF-12/GRIP1 lit1-tk-luc reporter, luminescence; % of 3 µM dafachronic acid response. activation, % at 6.8 µM. 1% of 370,000 active. AID 652126;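 active = activation above the mean over all tested compounds plus 3 SD, cut at about 0.9% in these data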;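 note: 0% = DMSO-only wells and 100% = 3 µM delta7-dafachronic acid wells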
hcDAF-12 act – activators of H. contortus DAF-12 nuclear receptor | HEK293 hcDAF-12 lit1-tk-luc reporter, luminescence; 0% DMSO, 100% Δ7-dafachronic acid | activation, % at 6.8 µM | 1.4% of 370,000 active;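 active = activation above the mean of all tested compounds plus 3 SD, cut at about 5.5% in these data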;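 note: 100% = response to 3 µM Δ7-dafachronic acid high control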
DAX1 inh-2 – DAX1 (NR0B1) inhibition, primary screen. 1.1% of 370,000 active. HEK293T StAR-luciferase reporter, SF-1/DAX-1 repression relief. AID 652010. inhibition, % at 6.8 µM;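 active = inhibition above the mean over all tested compounds plus 3 SD, cut at about 3.6% in these data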;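 note: 0% = DAX-1 cells with DMSO and 100% = cells lacking DAX-1 with DMSO; higher inhibition means more luminescence from relief of DAX-1 repression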
hgDAF12 agonist – activates the H. glycines DAF-12 receptor ligand-binding domain. 1.8% of 370,000 active. HEK293 GAL4-hgDAF12 UAS-luciferase reporter, agonist luminescence; normalized to butyrate control. activation, % at 6.8 µM;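 active = activation above a cutoff set at the mean of all screened compounds plus 3 SD, cut at about 10% in these data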;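 note: 0% = DMSO wells and 100% = sodium butyrate wells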
AHR activator – activators of human aryl hydrocarbon receptor | 2.5% of 320,000 active | activation, % at 5 µM | P35869 | AHR-responsive luciferase reporter cells, luminescence; in the data active = activation above about 47%;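 note: 0% = vehicle wells and 100% = reference agonist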
DAX1 inh confirm – NR0B1 (human) inhibition, confirmation; shares compounds with DAX1 inh-2; HEK293T StAR-promoter luciferase reporter, SF-1/DAX-1 repression; inhibition, % at 6.8 µM; 87% of 2,400 active;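 active = inhibition above the average of every tested compound plus 3 SD, cut at about 3.8% in these data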;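 note: 0% = DAX-1 cells with DMSO and 100% = no DAX-1 control cells with DMSO; active compounds raise luminescence by relieving repression of the StAR reporter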
SF1 AF2mut Luc – counter-screen for DAX1 inhibitors: nonselective inhibitors with SF-1 AF2 mutant; 78% of 2,400 active; HEK293 StAR-luciferase, luminescence; shares compounds with DAX1 inh-2; AID 652136; inhibition, % at 6.8 µM;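 active = inhibition above the mean of all tested compounds plus 3 SD, cut at about 3% in these data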;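 note: 0% = DAX-1 transfected cells with DMSO and 100% = cells without DAX-1 with DMSO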
LXRb hcDAF ctr – LXR-beta agonism as hcDAF-12 counter-screen; shares compounds with hcDAF-12 act; HEK293 Gal4-LXR tk-luc reporter, luminescence, 24 h; normalized: DMSO 0%, positive control 100%; activation, % at 6.8 µM; 3,400 tested, under 10 active;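 active = mean percent activation of the reporter above a cutoff set as the average over tested compounds plus their standard deviation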
hcDAF12 conf – hcDAF-12 agonism, confirmation assay; shares compounds with hcDAF-12 act; HEK293 hcDAF-12 lit1-tk-luc reporter, luminescence; % of Δ7-dafachronic acid response; activation, % at 6.8 µM; 61% of 3,400 active;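 active = mean activation across triplicate tests above the threshold derived from the earlier primary screen, cut at about 5.5% in these data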;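 note: 0% = DMSO only wells and 100% = 3 µM Δ7-dafachronic acid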
hgDAF12 conf – hgDAF-12 agonism, confirmation assay | shares compounds with hgDAF12 agonist | HEK293 GAL4-hgDAF12 luciferase reporter, agonist mode; percent of butyrate response | activation, % at 6.8 µM | 80% of 3,300 active | AID 743050;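 active = mean activation over triplicate wells above the hit cutoff derived from the earlier primary screen, cut at about 11% in these data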;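 note: 0% = DMSO low control and 100% = 2 mM sodium butyrate high control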
LXR ag 2 – counter-screen for DAF-12 agonists: agonists of human LXR-beta; 3,300 tested, under 10 active; shares compounds with hgDAF12 agonist; activation, % at 6.8 µM; HEK293 Gal4-LXR luciferase reporter, 24 h;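 active = mean activation of the triplicate above a set limit carried over from the primary screen, none filed active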
* marks the source's active call; other numbers are inactive results; . = no result shown. Most compounds without a hit are left out; they make up all but 5.7% or so of the library.

SMILES | DAX1 inh-1 | ssDAF12 agonist | hcDAF-12 act | DAX1 inh-2 | hgDAF12 agonist | AHR activator | DAX1 inh confirm | SF1 AF2mut Luc | hgDAF12 conf | LXR ag 2 | others
CC(=O)c1ccc(NC(=O)NC2CCCCCCC2)cc1 | 2 | 0 | 5 | 12* | 14* | . | 13* | 7.4* | 16* | 1
O=S(=O)(Nc1ccccn1)c1ccc(Cl)cc1 | 0 | -2 | -1 | 0 | 0 | 0 | . | . | . | .
CN(C)c1ccc(C=Cc2cnccn2)cc1 | -1 | 0 | 5 | 6.7* | 18* | . | 16* | 9.8* | 16* | 1
Cc1ccc(S(=O)(=O)N2CCOCC2)cc1NC(=O)CNCC1CCCCC1 | 0 | -1 | -3 | 0 | -4 | -2 | . | . | . | .
CC(C)Cc1ccc(-c2cc3nc(NCCCn4ccnc4)ccn3n2)cc1 | . | -1 | 6.1* | 5.5* | 15* | . | 7.6* | 5.1* | 11* | 0
O=C(Nc1ccc2nsnc2c1)C1CC1 | -1 | -1 | -1 | -1 | 2 | -2 | . | . | . | .
O=C(/C=C\Nc1cccc(F)c1)c1ccc2c(c1)OCO2 | -3 | 0 | 9.0* | 4.7* | 12* | -12 | 6.8* | -1 | . | . | LXRb hcDAF ctr=1;hcDAF12 conf=7.2*
CSc1ccc(/C=C/C(=O)Nc2ccccc2)cc1 | -3 | 1 | 11* | 14* | 14* | -5 | 6.8* | 4.3* | 16* | 1 | LXRb hcDAF ctr=2;hcDAF12 conf=7.4*
Cc1cc(/C(N)=N/OC(=O)c2ccccc2Cl)no1 | . | 1.2* | 13* | 3 | 14* | 38 | . | . | 17* | 1 | LXRb hcDAF ctr=2;hcDAF12 conf=9.6*
Cc1ccsc1/C=C/c1ccc2ccccc2n1 | 1 | 3.0* | 23* | 5.0* | 16* | 42 | 7.3* | 2 | 15* | 2 | LXRb hcDAF ctr=2;hcDAF12 conf=22*
CC(=O)c1c(C)[nH]c(C(=O)Nc2ccc(S(=O)(=O)N(C)C)cc2)c1C | 1 | -2 | -1 | 0 | -1 | 6 | . | . | . | .
COc1ccc(NC(=O)Nc2cnccn2)cc1OC | 0 | -1 | 0 | 0 | 0 | 20 | . | . | . | .
COc1ccc(NC(=O)CNc2ccc(C#N)cc2)cc1 | 1 | -1 | 0 | 1 | -2 | -3 | . | . | . | .
CC(C#N)(Cc1ccccc1)Nc1ccccc1 (stereo not given) | -1 | 0 | 6.5* | 5.0* | 14* | 0 | 0 | 1 | -2 | 0
Cc1ccc(NC(=O)Nc2c(Cl)cccc2Cl)cn1 | -2 | -1 | -1 | 0 | 4 | 10 | . | . | . | .
COc1ccc2oc(C(=O)NC3CCCCC3)c(C)c2c1 | 2 | 0 | 5.8* | 6.2* | 16* | 19 | 7.0* | 5.9* | 14* | 1
Clc1ccccc1/C=N/NC1=Nc2cccc3cccc1c23 | 4.3* | 2.8* | 16* | 4.6* | 18* | 37 | 18* | 8.0* | . | . | LXRb hcDAF ctr=1;hcDAF12 conf=15*
